# Results reported in publication PMC7862700, “An all-to-all approach to the identification of sequence-specific readers for epigenetic DNA modifications on cytosine”.
# Tests used:
# Test in all cases: DAPPL (digital affinity profiling via proximity ligation, sequencing); 10 mM Tris-HCl pH 7.5, 50 mM NaCl, 1 mM DTT, 4% glycerol, room temperature, 30 min; GST-TFs on glutathione beads, 16-mer random dsDNA library, 0.1% formaldehyde crosslink after washing; high values mean tight binding
# FLI1 = biological target: T1, FLI1 (Homo sapiens, UniProt Q01543 1-452); details: protein: recombinant; tags: N-terminal GST; dsDNA, one strand shown
# T1 sequence: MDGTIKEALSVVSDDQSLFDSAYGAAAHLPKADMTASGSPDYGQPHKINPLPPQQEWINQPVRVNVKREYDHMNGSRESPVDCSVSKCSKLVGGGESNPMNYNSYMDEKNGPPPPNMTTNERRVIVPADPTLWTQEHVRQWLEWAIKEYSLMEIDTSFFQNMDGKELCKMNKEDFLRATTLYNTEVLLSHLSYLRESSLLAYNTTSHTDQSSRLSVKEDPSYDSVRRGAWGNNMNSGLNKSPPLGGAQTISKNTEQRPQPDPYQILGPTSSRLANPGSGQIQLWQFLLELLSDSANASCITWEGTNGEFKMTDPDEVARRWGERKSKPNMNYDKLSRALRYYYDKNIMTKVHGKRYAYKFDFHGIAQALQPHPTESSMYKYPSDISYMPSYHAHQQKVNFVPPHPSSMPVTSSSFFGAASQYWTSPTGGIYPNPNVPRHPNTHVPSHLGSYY
# In short: (§1)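 Human transcription factors carrying a GST fusion were produced in yeast, bound to glutathione beads, tagged with DNA barcodes and pooled together with a tag-only sample. Each pool was held with 200 nmole of a random double-stranded 16-mer DNA library in Tris/NaCl/DTT/glycerol buffer for 30 min at room temperature, then washed, crosslinked in 0.1% formaldehyde, proximity-ligated with BsaI/T4 ligase (1 h, 37 °C), PCR-amplified and sequenced on an Illumina NextSeq500. Binding signal is the read frequency of each hexamer for a given factor divided by its frequency in the tag-only sample.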
# ELK1 = biological target: T2, ELK1 (Homo sapiens, UniProt P19419 1-428); details: protein: recombinant; tags: N-terminal GST; dsDNA, one strand shown
# T2 sequence: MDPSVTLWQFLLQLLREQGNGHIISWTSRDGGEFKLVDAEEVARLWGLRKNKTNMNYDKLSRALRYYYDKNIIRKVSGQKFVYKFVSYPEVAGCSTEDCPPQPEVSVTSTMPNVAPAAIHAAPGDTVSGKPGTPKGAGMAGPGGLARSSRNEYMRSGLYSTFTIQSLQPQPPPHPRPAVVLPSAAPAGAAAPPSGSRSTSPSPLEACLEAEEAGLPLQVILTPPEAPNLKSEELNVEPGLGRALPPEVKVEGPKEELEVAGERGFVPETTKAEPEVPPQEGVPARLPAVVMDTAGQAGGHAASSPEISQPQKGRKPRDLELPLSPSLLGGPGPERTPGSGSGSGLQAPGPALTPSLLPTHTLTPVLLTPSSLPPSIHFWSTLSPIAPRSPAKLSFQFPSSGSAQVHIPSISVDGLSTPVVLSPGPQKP
# In short: as §1
# GABPA = biological target: T3, GABPA (Homo sapiens, UniProt Q06546 1-454); details: protein: recombinant; tags: N-terminal GST; dsDNA, one strand shown
# T3 sequence: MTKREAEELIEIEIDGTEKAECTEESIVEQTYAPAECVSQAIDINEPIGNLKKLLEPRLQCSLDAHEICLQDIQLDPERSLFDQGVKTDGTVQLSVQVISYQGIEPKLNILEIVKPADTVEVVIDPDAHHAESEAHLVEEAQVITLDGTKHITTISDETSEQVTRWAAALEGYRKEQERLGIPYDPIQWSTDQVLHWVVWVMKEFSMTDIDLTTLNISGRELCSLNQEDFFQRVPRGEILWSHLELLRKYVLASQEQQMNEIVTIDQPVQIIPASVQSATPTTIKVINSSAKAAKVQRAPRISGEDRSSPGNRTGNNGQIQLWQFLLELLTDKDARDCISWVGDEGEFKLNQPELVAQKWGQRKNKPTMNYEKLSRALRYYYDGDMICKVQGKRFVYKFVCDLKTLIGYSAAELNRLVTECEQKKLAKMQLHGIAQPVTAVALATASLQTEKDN
# In short: as §1
# ERG = biological target: T4, ERG (Homo sapiens, UniProt P11308 1-479); details: protein: recombinant; tags: N-terminal GST; dsDNA, one strand shown
# T4 sequence: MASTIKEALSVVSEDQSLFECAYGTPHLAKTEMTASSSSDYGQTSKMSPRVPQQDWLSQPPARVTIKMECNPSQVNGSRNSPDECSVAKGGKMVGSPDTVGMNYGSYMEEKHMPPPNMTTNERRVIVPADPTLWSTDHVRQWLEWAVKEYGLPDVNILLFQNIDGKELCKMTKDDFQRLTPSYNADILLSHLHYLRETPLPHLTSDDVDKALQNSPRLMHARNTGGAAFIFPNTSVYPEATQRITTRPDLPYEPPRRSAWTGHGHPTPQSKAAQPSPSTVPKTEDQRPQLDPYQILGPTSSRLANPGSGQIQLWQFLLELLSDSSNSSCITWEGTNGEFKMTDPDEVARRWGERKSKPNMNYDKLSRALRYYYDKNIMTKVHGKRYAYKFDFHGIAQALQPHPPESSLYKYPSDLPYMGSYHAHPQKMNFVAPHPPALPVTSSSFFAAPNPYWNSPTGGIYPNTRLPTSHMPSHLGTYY
# In short: as §1
# ELF1 = ELF1 (Homo sapiens, UniProt P32519 1-619); details: protein: recombinant; tags: N-terminal GST; dsDNA, one strand shown
# Sequence of ELF1 (P32519 whole entry): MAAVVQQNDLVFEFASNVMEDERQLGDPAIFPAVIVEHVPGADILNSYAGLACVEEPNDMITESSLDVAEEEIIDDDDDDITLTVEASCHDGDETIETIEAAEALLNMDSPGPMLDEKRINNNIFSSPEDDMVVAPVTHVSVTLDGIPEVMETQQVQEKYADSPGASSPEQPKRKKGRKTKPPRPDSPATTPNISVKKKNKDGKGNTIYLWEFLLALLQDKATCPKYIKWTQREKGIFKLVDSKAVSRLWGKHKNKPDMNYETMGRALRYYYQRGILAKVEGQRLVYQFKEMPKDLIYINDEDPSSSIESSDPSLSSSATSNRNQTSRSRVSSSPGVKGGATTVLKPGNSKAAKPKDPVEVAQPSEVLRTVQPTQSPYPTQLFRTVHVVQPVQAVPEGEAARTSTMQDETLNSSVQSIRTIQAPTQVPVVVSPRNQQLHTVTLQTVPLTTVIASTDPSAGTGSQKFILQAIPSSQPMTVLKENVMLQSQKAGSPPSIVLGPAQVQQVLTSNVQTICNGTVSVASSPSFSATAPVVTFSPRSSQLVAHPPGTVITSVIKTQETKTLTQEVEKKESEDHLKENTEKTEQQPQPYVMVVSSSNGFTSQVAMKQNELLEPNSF
# In short: as §1
# EHF = biological target: T5, EHF (Homo sapiens, UniProt Q9NZC4 1-300); details: protein: recombinant; tags: N-terminal GST; dsDNA, one strand shown
# T5 sequence: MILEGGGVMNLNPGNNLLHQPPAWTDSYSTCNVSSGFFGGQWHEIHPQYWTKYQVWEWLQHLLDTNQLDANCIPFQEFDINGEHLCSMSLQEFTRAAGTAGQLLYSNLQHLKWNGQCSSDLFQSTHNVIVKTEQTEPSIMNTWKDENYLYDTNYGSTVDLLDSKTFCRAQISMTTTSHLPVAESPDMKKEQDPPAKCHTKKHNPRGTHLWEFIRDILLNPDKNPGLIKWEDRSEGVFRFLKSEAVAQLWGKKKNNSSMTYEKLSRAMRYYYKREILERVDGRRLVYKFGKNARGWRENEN
# In short: as §1
# SPI1 = SPI1 (Homo sapiens, UniProt P17947 1-270); details: protein: recombinant; tags: N-terminal GST; dsDNA, one strand shown
# In short: as §1
# SPIB = SPIB (Homo sapiens, UniProt Q01892 1-262); details: protein: recombinant; tags: N-terminal GST; dsDNA, one strand shown
# Sequence of SPIB (Q01892 whole entry): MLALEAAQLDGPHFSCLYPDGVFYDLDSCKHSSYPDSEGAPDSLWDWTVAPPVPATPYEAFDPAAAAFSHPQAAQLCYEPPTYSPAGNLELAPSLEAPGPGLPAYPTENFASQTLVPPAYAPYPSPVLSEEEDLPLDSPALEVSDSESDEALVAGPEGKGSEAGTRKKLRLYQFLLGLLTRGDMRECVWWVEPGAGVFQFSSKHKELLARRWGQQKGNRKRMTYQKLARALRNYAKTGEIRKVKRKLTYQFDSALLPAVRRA
# In short: as §1
# ELK3 = biological target: T6, ELK3 (Homo sapiens, UniProt P41970 1-407); details: protein: recombinant; tags: N-terminal GST; dsDNA, one strand shown
# T6 sequence: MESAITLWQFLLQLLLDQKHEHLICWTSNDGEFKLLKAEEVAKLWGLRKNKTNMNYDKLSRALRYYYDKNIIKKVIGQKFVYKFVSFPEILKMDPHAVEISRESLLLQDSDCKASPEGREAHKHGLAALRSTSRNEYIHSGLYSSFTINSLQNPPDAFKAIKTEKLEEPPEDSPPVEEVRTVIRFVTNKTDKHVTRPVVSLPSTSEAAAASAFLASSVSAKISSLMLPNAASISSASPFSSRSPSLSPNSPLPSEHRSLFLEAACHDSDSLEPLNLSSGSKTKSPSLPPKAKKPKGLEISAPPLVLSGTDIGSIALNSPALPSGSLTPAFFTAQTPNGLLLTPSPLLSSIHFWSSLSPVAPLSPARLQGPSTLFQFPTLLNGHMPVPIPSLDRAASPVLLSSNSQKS
# In short: as §1
# FEV = biological target: T7, FEV (Homo sapiens, UniProt Q99581 1-238); details: protein: recombinant; tags: N-terminal GST; dsDNA, one strand shown
# T7 sequence: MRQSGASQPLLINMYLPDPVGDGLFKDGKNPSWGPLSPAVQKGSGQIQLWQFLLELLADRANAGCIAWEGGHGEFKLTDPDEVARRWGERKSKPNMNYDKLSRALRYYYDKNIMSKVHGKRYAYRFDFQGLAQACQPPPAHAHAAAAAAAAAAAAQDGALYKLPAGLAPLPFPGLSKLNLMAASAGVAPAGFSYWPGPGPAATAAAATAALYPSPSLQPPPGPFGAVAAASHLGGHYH
# In short: as §1
# ETV5 = ETV5 (Homo sapiens, UniProt P41161 1-510); details: protein: recombinant; tags: N-terminal GST; dsDNA, one strand shown
# Sequence of ETV5 (P41161 whole entry): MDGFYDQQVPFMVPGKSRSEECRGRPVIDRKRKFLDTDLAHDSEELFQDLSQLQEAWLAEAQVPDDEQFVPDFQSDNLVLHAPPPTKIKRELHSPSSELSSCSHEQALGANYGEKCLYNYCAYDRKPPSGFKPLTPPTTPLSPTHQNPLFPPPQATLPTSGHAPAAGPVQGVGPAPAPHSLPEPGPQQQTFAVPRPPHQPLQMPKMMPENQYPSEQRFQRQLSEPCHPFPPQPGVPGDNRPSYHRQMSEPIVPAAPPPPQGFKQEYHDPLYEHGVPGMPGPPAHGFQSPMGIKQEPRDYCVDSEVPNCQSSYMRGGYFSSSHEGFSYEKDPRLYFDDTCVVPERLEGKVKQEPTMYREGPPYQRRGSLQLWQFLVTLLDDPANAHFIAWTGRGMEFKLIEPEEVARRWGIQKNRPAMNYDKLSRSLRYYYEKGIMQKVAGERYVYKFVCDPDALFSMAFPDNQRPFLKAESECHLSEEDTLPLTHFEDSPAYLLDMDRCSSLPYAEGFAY
# In short: as §1
# HSF1 = HSF1 (Homo sapiens, UniProt Q00613 1-529); details: protein: recombinant; tags: N-terminal GST; chain copies: 3; dsDNA, one strand shown
# Sequence of HSF1 (Q00613 whole entry): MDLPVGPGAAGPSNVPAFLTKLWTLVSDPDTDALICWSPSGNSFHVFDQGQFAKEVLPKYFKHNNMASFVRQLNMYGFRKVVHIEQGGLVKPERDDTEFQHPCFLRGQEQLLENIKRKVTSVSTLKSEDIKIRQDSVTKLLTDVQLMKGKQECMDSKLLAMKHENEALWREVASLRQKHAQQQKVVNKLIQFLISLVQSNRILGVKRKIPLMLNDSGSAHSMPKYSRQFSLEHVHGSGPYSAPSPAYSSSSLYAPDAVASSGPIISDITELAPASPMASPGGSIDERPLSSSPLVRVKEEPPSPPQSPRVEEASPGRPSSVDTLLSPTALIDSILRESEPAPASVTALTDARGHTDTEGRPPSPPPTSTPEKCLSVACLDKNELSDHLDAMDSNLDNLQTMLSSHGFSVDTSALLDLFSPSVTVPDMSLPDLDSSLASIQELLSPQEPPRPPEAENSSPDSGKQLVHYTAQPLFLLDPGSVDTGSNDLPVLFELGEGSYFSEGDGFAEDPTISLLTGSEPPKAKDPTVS
# In short: as §1
# SPIC = biological target: T8, SPIC (Homo sapiens, UniProt Q8N5J4 1-248); details: protein: recombinant; tags: N-terminal GST; dsDNA, one strand shown
# T8 sequence: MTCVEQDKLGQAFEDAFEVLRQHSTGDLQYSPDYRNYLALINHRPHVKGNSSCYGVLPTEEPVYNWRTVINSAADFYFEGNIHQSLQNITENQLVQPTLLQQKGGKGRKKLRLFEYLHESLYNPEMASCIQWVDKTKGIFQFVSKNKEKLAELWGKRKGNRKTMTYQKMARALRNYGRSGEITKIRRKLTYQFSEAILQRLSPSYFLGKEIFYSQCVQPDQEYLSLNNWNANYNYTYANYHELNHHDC
# In short: as §1
# ELF4 = ELF4 (Homo sapiens, UniProt Q99607 1-663); details: protein: recombinant; tags: N-terminal GST; dsDNA, one strand shown
# Sequence of ELF4 (Q99607 whole entry): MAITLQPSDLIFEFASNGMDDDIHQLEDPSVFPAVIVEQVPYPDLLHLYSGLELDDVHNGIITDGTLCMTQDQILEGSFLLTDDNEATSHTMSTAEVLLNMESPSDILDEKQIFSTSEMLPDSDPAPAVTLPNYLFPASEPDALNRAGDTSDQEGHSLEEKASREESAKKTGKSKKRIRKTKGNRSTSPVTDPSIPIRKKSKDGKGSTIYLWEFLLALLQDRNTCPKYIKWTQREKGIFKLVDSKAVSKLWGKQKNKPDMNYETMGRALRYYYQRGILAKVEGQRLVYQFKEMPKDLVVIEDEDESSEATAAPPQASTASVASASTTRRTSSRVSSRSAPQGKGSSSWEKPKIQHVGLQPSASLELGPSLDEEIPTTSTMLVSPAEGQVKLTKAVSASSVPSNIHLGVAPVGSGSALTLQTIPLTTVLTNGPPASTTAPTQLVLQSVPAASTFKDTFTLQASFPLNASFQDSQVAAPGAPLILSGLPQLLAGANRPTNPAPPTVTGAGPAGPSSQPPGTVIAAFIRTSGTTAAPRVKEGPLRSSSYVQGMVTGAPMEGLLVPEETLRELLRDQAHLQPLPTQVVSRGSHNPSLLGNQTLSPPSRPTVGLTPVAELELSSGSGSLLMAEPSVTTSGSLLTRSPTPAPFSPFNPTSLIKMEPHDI
# In short: as §1
# ELK4 = biological target: T9, ELK4 (Homo sapiens, UniProt P28324-2 1-405); details: protein: recombinant; tags: N-terminal GST; dsDNA, one strand shown
# T9 sequence: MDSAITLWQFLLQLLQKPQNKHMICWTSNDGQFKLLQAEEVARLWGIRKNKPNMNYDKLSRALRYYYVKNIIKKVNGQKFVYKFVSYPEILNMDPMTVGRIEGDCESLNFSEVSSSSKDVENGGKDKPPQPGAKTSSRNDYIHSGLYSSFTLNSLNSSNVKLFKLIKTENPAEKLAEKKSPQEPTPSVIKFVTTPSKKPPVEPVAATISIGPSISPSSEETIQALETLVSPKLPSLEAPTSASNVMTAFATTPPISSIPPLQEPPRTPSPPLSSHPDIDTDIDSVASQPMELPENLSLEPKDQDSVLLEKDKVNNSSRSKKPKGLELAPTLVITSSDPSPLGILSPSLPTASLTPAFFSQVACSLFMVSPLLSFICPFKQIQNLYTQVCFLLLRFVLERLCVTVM
# In short: as §1
# ETV2 = biological target: T10, ETV2 (Homo sapiens, UniProt O00321 1-342); details: protein: recombinant; tags: N-terminal GST; dsDNA, one strand shown
# T10 sequence: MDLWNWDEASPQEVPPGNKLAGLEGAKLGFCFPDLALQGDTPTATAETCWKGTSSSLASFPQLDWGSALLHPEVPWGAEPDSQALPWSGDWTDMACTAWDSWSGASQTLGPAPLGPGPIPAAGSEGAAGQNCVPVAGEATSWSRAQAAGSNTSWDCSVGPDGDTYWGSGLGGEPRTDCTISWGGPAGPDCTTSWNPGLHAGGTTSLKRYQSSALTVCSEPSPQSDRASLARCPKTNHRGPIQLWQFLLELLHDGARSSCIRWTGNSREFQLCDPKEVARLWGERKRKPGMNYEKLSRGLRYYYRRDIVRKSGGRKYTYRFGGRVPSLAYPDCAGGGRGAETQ
# In short: as §1
# ELF3 = biological target: T11, ELF3 (Homo sapiens, UniProt P78545 1-371); details: protein: recombinant; tags: N-terminal GST; dsDNA, one strand shown
# T11 sequence: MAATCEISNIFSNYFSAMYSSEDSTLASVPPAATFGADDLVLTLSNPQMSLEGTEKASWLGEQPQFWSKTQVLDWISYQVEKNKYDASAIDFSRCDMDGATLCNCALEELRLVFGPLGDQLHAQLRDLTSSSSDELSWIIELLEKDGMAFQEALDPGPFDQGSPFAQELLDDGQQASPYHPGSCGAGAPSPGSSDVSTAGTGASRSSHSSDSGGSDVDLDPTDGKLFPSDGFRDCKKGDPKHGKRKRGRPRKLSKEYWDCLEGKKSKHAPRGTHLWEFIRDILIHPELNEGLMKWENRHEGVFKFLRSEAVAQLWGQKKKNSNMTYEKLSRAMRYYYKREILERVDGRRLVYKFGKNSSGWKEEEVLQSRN
# In short: as §1
# CRX = CRX (Homo sapiens, UniProt O43186 1-299); details: protein: recombinant; tags: N-terminal GST; dsDNA, one strand shown
# Sequence of CRX (O43186 whole entry): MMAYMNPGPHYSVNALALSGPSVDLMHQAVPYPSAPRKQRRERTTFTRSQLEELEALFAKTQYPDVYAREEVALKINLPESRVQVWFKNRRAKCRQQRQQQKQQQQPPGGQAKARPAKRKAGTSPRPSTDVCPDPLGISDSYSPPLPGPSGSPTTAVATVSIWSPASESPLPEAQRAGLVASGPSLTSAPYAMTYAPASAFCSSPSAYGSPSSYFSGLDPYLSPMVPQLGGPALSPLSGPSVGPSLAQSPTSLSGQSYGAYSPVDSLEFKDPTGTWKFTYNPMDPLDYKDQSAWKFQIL
# In short: as §1
# ETV1 = ETV1 (Homo sapiens, UniProt P50549 1-477); details: protein: recombinant; tags: N-terminal GST; dsDNA, one strand shown
# Sequence of ETV1 (P50549 whole entry): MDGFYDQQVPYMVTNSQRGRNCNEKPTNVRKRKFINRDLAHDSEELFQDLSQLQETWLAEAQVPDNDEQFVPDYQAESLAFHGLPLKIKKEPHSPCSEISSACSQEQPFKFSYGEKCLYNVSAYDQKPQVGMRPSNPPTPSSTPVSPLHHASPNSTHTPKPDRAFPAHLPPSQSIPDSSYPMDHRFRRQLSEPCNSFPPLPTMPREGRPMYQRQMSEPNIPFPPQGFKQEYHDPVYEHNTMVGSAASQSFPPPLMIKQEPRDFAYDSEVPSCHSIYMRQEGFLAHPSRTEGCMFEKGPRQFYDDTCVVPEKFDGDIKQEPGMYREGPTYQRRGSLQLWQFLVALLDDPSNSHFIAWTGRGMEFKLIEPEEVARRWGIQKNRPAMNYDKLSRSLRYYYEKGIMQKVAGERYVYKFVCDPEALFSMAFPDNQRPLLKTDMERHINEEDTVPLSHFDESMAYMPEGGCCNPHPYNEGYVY
# In short: as §1
sequence,measurement,setting,value
ATTTAG,binding signal,FLI1,"1.13 fold enrichment (6-mer frequency, TF over GST control)"
same,binding signal,ELK1,"1.07 fold enrichment (6-mer frequency, TF over GST control)"
same,binding signal,GABPA,"1.27 fold enrichment (6-mer frequency, TF over GST control)"
same,binding signal,ERG,"1.02 fold enrichment (6-mer frequency, TF over GST control)"
same,binding signal,ELF1,"1.15 fold enrichment (6-mer frequency, TF over GST control)"
same,binding signal,EHF,"1.14 fold enrichment (6-mer frequency, TF over GST control)"
same,binding signal,SPI1,"1.11 fold enrichment (6-mer frequency, TF over GST control)"
same,binding signal,SPIB,"1.16 fold enrichment (6-mer frequency, TF over GST control)"
same,binding signal,ELK3,"1.09 fold enrichment (6-mer frequency, TF over GST control)"
same,binding signal,FEV,"1.08 fold enrichment (6-mer frequency, TF over GST control)"
same,binding signal,ETV5,"1.06 fold enrichment (6-mer frequency, TF over GST control)"
same,binding signal,HSF1,"1.37 fold enrichment (6-mer frequency, TF over GST control)"
same,binding signal,SPIC,"1.2 fold enrichment (6-mer frequency, TF over GST control)"
same,binding signal,ELF4,"1.05 fold enrichment (6-mer frequency, TF over GST control)"
same,binding signal,ELK4,"1.17 fold enrichment (6-mer frequency, TF over GST control)"
same,binding signal,ETV2,"1.3 fold enrichment (6-mer frequency, TF over GST control)"
same,binding signal,ELF3,"1.17 fold enrichment (6-mer frequency, TF over GST control)"
same,binding signal,CRX,"1.66 fold enrichment (6-mer frequency, TF over GST control)"
same,binding signal,ETV1,"1.11 fold enrichment (6-mer frequency, TF over GST control)"
